Source: ChEMBL document CHEMBL4513216, “Probing the Open Global Health Chemical Diversity Library for Multistage-Active Starting Points for Next-Generation Antimalarials” (ACS Infect Dis, 2020)
Screen size: about 69,000 compounds; about 8,600 (12%) showed an effect of 50% or more. The sample as a whole holds a higher share of strong results than the screen did.

Each compound was assayed on Plasmodium berghei (assay: Screen against P. berghei liver stage (PbLuc), transformed with Luciferase, at 10uM). Details: tested at 10 uM.
Format: functional, HepG2

SMILES	INHIBITION [%]
CN1CCN(CCCNC(=O)CCc2nc3cc(Br)cnc3[nH]2)CC1	38.9
O=C(NC1CCCC1)c1ccnc(C2CCNCC2)c1	-11.3
CC(C)(NS(C)(=O)=O)c1nc(-c2ccc(F)cc2Cl)no1	-9.76
CN(C)c1ncc(-c2ccc(NC(=O)[C@@H]3CCCCN3)cc2)cn1	1.11
CC1CCN(c2cc(CCC3CCCN3)ncn2)CC1 (stereo unspecified)	34
O=C(CCc1nc(C2CC2)no1)c1ccc2c(c1)OCCO2	-5.22
O=c1c2cc3c(cc2nnn1Cc1ccccc1Cl)OCCO3	57.3
COC(=O)CNC(=O)c1nc(Cl)sc1C(C)C	-17.6
CC(=O)Nc1nc(C(=O)N2CCCC(n3cncn3)C2)cs1 (stereo unspecified)	67.6
O=C(NCCn1ccnc1-c1cc2n(n1)CCNC2)c1ccncc1	62.4
Cn1ccnc1C(O)c1ccccc1N1CCN(Cc2cccs2)CC1 (stereo unspecified)	15.605
CC(=O)N1N=C(c2cccs2)OC1C(=O)NCCc1cccc(Cl)c1 (stereo unspecified)	25.3
CC(CCN1CCOCC1)NC(=O)c1cccc(C(F)(F)F)c1F (stereo unspecified)	35
CCn1nc(C)c2nn(CC(=O)NC3CCSCC3)cc21	25.4
Cn1cnc2c1CCN(CC(O)c1ccc(S(C)(=O)=O)cc1)C2 (stereo unspecified)	57.6
NC(=O)CN1CCC(c2cccc(Oc3ccccc3)n2)CC1	-11.4
CC(C)CN(CC(O)c1ccc(F)cc1)C(=O)c1csnn1 (stereo unspecified)	-3.48
O=C(NCC1CCS(=O)(=O)C1)N(Cc1ccco1)C1CC1 (stereo unspecified)	38.2
N#Cc1c(Cl)nsc1NCc1ccc(N2CCSCC2)cc1	59.5
O=S(=O)(c1ccccc1)N1CCC2(CCCN2Cc2ccc(Cl)cc2)C1 (stereo unspecified)	91.7
Cc1ccccc1-c1cc(C(=O)N2CCCC(n3ccnc3C)C2)[nH]n1 (stereo unspecified)	66.7
CCn1cc(NC(=O)NCc2ccc3c(c2)OCO3)cn1	-25.9

SMILES	INHIBITION [%]
c1ccc(-n2ccc(CN3CCCC3Cn3cncn3)n2)cc1 (stereo unspecified)	9.64
CC(CCc1ccccc1F)C(=O)NS(=O)(=O)N(C)C(C)C (stereo unspecified)	80.9
CCN(CC)C(=O)C1CCCN(c2ncnc3oc(C)nc23)C1 (stereo unspecified)	3.46
c1ccc(-c2noc(CN3CCCC(Cn4cncn4)C3)n2)nc1 (stereo unspecified)	-23.8
O=C(NCC1CCN(Cc2cc3ccccc3[nH]2)C1)c1ccsc1 (stereo unspecified)	40.8
CN1CCN(Cc2ccccc2CNC(=O)c2ccc(Br)cc2F)CC1	30.8
CC(C)c1ccc(NC2CCCN(Cc3ccncc3)C2)cc1 (stereo unspecified)	70.3
COCCO[C@H]1CCN(Cc2cccnc2)[C@H]1Cc1cccnc1	-31
O=c1[nH][nH]c2cn(-c3ccc(F)cc3)c(=O)n12	26.6
CCS(=O)(=O)CCN(C)Cc1cc(C)ccc1OC	21.1
O=C(c1cccs1)N1CCc2ncc(Cn3cncn3)n2CC1	22.9
COc1cc(C)c2c(c1C)C[C@@H](C(C)C(=O)O)CC2 (stereo partly specified)	10.1
Cc1nn(C)c(C)c1C1CCCN1Cc1cn2ccsc2n1 (stereo unspecified)	74
CC(C)OCCCN(Cc1ccncc1)Cc1cccc(F)c1	43.6
O=C(O)CCc1ccc(S(=O)(=O)Nc2cnn(CC(F)(F)F)c2)cc1	28.1
c1cncc(CN(Cc2ccc3c(c2)OCCO3)CC2CCCO2)c1 (stereo unspecified)	-2.98
CN(C)C(=O)N1C[C@H]2CC[C@@H](C1)N(Cc1nnc(C3CC3)o1)C2	28
Cc1cccc(CNc2cncc(-n3cccn3)n2)c1	47.6
CCC(=O)N1CCc2onc(CNS(C)(=O)=O)c2C1	69.3
CCc1ncnc2c1CCN(C(=O)c1ccccn1)CC2	-0.813
CCOCc1nnc2n1CCN(Cc1c(C)noc1C)CC2	30.3
Cn1ccnc1CN1CCN(Cc2cc(C#N)ccc2F)CC1	35.3

SMILES	INHIBITION [%]
COCCN1CCO[C@H]2[C@H](OCc3cccc(C)n3)CC[C@@H]21	-8.25
Cc1nnc(CN(Cc2ccco2)Cc2cccc3c2OCO3)n1C	-16.4
COC(=O)c1ccc(C(=O)N2CCC(c3nnc(C)s3)CC2)cc1	20.4
CC(C)C(=O)N1CCN(Cc2ccccn2)CC2(CC(=O)N(C)C2)C1 (stereo unspecified)	5.04
Cc1cc(C)c(Cn2cncn2)cc1CN1CC[C@@H]2CC[C@H](C1)N2	19.4
Cc1c(Br)cnn1C(C)C(=O)Nc1nncs1 (stereo unspecified)	39.9
CN1CCCC2(CC1)CCN(C(=O)CCc1ccccc1F)CC2	80
COc1ccc(NC(=O)N(CCO)Cc2ccsc2)c(OC)c1	5.85
CC(C)N(C)Cc1cnc2n1CCN(C(=O)Cc1ccsc1)C2	-13
CCc1nc(CSc2nnc(N)n2C2CC2)no1	42.1
COC(=O)c1cc(OCC2CCC2)cc(C(=O)NC2CCC(O)CC2)c1 (stereo unspecified)	7.12
Cc1ccc(N2C[C@H]3CCC[C@@H](CN(C)C)[C@H]3C2)nn1	-10.5
Cc1ccccc1C(=O)NC[C@@H]1CCN(C(=O)c2cscn2)C[C@H]1O	63.8
CCOCCN1CCN(Cc2cccc(C(=O)N(C)C)c2)CC1C (stereo unspecified)	-9.37
COc1cccc(C(=O)C2CCCN(c3nccc(N)n3)C2)c1 (stereo unspecified)	43
CC(CO)NC(=O)c1ccc(NCc2cc(C#N)ccc2F)cc1 (stereo unspecified)	26.8
Cc1[nH]c2ccccc2c1-c1ccnc(N[C@H](CO)CC(C)C)n1	56
CC1CCCCN1Cc1ccc(-c2ccccc2C(=O)O)cc1 (stereo unspecified)	25.3
Cc1noc(C)c1CN1C[C@@H]2CC(F)(F)C[C@@H]2C1	87.2
COc1cccc(CN(C)Cc2ccccc2C#N)c1OC	4.48
COc1cccc(F)c1CN1CCC(c2nc(C)cc(C)n2)C1 (stereo unspecified)	43.45
O=C(Cc1ccc(F)cc1)N1CCn2cc(Cn3cccn3)nc2C1	51.2

SMILES	INHIBITION [%]
CCn1cc2c(n1)CN(Cc1ccoc1)CC2COCC1CC1 (stereo unspecified)	9.54
O=S(=O)(NCC(c1ccsc1)N1CCCCCC1)c1cccs1 (stereo unspecified)	60
CN(C)CCN1CCC2(CCN(C(=O)c3cccnc3)CC2)C1=O	-23.3
CCCc1nn(Cc2ccc(Br)s2)c(=O)o1	40.5
Cc1cc(C(=O)N2CCn3nc(C(=O)NC4CC4)cc3C2)nc(C)n1	34.2
Cc1ccc(Oc2ncccc2C(=O)O)c(C)c1	-16.2
CC(=O)NCC(=O)N1CCC(C2CCN(Cc3ccc(Cl)cc3)C2)CC1 (stereo unspecified)	26.9
c1nc(N2CCCCC2Cn2cncn2)c2sccc2n1 (stereo unspecified)	6.65
Fc1ccc2c(c1)C1(CCNCC1)CC2NC1CC1 (stereo unspecified)	95.5
c1coc(CN2C[C@@H]3OCCN(CC4CCCO4)[C@@H]3C2)c1 (stereo partly specified)	41.6
Cc1ccc(CN2CC[C@H]3CO[C@H](CN4CCN(C)CC4)[C@H]3C2)o1	45.7
CC(=O)c1ccccc1-c1cc(C(=O)O)cc(S(=O)(=O)NC(C)C)c1	-9.2
O=C(NCc1cccnc1)N1CCc2ncnc(C3CC3)c2CC1	-14.3
CC1CCN(C(=O)CSc2nc3c(cnn3CCO)c(=O)[nH]2)CC1	38.6
CN(C)c1ccc(C(=O)N2CCCC(n3cccn3)C2)nn1 (stereo unspecified)	3.15
Cc1nc(Nc2ncccn2)cc(C2CCCN2C2CCOCC2)n1 (stereo unspecified)	15.4
COCC(=O)N1CCC(c2noc3nc(C)cc(C(F)(F)F)c23)CC1	15.4
COc1ccc(C2CC(=O)Nc3c2cnn3C2CCCC2)cc1 (stereo unspecified)	-9.67
CC(=O)N1CCC(Oc2ccc(C#N)cn2)CC1	-43.5
Cc1nc(CCN)cc(N2CCOc3ccc(Cl)cc3C2)n1	-43.5
CCSC1=Nc2c(cnn2-c2ccc(Cl)cc2)C2=NCCCN12	-37.1
O=C1CCC2(CCN(Cc3ccc(F)cc3)CC2)N1Cc1ccccc1	46.6

SMILES	INHIBITION [%]
CCN1CCC(=O)N(C)Cc2cc(F)ccc21	35.8
COc1ccc(-c2nnc(C(C)N3CCOC(C)(C)C3)o2)cc1 (stereo unspecified)	21.6
O=C(NCCCNC(=O)C1CCC1)NCCn1cccc1	54.4
c1cc(CNCc2ccnc(N3CCCC3)c2)c2c(c1)OCO2	-17.2
Cc1cnc(CNS(=O)(=O)CCC2CCCO2)o1 (stereo unspecified)	57.7
O=C(c1cnccn1)N1CC2(CCN(Cc3ccsc3)C2)C1	23.3
c1ccc(-c2nccc(N3CCc4c(ncn4C4CC4)C3)n2)cc1	40.9
Cc1cc(SC(C)(C)C)ccc1NC(C)C(=O)NC(N)=O (stereo unspecified)	65.7
N#Cc1nc(COc2ccc3c(c2)OCO3)oc1NC1CCCCC1	72.1
CC(Cn1cccn1)NCC(=O)NC1CCOCC1 (stereo unspecified)	5.2
Cc1nnc(N2CCCC3(CN(Cc4cnn(C)c4)CCO3)C2)o1 (stereo unspecified)	41.2
Cc1ccccc1C1(C(=O)N2CCCC(n3cncn3)C2)CC1 (stereo unspecified)	27.8
COc1ccc(F)c(F)c1C(=O)N1C[C@@H](CN(C)CCO)[C@@H](CO)C1	-1.38
CS(=O)(=O)N[C@@H]1CCN(Cc2nccs2)[C@H]1Cc1ccncc1	30.5
COc1ccc(CCC(=O)N2CCNCC2C(=O)N2CCCC2)cc1 (stereo unspecified)	32.1
COC(=O)c1cccn1C1CCN(Cc2cccnc2)CC1	11.6
O=C([C@H]1CCCO1)N1CC[C@@H](O)[C@@H]1Cc1ccccc1	21.1
O=c1cccnn1CC1CN(c2ncc(F)cn2)Cc2nccn2C1 (stereo unspecified)	-3.33
